Reference: ChEMBL document CHEMBL1157539, “Thousands of chemical starting points for antimalarial lead identification” (Nature, 2010)

How the values were obtained:
Format in all cases: functional
[1] = system: Plasmodium falciparum; assay: GSK_TCMDC: Inhibition of Plasmodium falciparum 3D7 in whole red blood cells, using parasite LDH activity as an index of growth. Test compounds present at 2uM
[2] = system: Plasmodium falciparum; assay: GSK_TCMDC: Inhibition of Plasmodium falciparum Dd2 in whole red blood cells, using parasite LDH activity as an index of growth. Test compounds present at 2uM
[3] = system: HepG2; assay: GSK_TCMDC: Percent inhibition of human HepG2 cell line. Test compounds present at 10uM.

COc1ccc2nccc([C@@H](O)CN3CCC(NCC(O)Cc4ccccc4)CC3)c2c1.O=C(O)C(=O)O (stereo not given in full)
Inhibition [1]: 98%
Inhibition [2]: 6%
Inhibition [3]: 5%

COc1ccc(CCNCCCCCCNCCc2ccc(OC)c(OC)c2Cl)c(Cl)c1OC.Cl
Inhibition [1]: 96%
Inhibition [2]: 0%
Inhibition [3]: 19%

CN(CCN)Cc1ccc(-c2ccc(-c3nc4cc(C(F)(F)F)ccc4[nH]3)s2)cc1.O=C(O)C(F)(F)F
Inhibition [1]: 98%
Inhibition [2]: 98%
Inhibition [3]: 37%

CN(C)Cc1ccc(-c2ccc3c(Nc4ccc(Oc5ccccc5)cc4)ccnc3c2)o1
Inhibition [1]: 100%
Inhibition [2]: 100%
Inhibition [3]: 10%

Cn1nc(-c2ccc(NC(=O)Nc3cc(C(F)(F)F)ccc3F)cc2)c2cnc(NCCCCN3CCCC3)nc21.O=C(O)C(F)(F)F
Inhibition [1]: 98%
Inhibition [2]: 74%
Inhibition [3]: 88%

COc1ccc(CNCc2ccc(-c3cccc(-c4nc5cc(C(F)(F)F)ccc5[nH]4)c3)cc2)cc1.O=C(O)C(F)(F)F
Inhibition [1]: 100%
Inhibition [2]: 100%
Inhibition [3]: 59%

CN(C(=O)/C=C/c1ccccc1F)C1CCN(CCCCCNC(=O)/C=C/c2ccc(Cl)c(Cl)c2)CC1
Inhibition [1]: 89%
Inhibition [2]: 59%
Inhibition [3]: 73%

CCN(CC)CCNC(=O)c1ccc(NC(=O)c2oc3c(Cl)cccc3c2C)cc1
Inhibition [1]: 98%
Inhibition [2]: 68%
Inhibition [3]: 24%

CC(C)C1=C[C@H]2C[C@]3(C4OCCO4)[C@@H]4CC[C@@H](C)[C@H]4C[C@@]2(COCc2cccc(C#N)c2)[C@]13C(=O)OC(c1ccccc1)c1ccccc1
Inhibition [1]: 88%
Inhibition [2]: 92%
Inhibition [3]: 0%

COc1cc(F)c2ncc(Cl)c(C(O)CN3CCC(NC(=O)c4ccc5c(n4)NC(=O)CO5)CC3)c2c1.Cl (stereo not given)
Inhibition [1]: 100%
Inhibition [2]: 100%
Inhibition [3]: 22%

Cl.OCCNc1nc(Nc2ccc(Cl)cc2)nc2ccccc12
Inhibition [1]: 100%
Inhibition [2]: 99%
Inhibition [3]: 30%

Cc1cc(Nc2ccnc(-c3ccc(Cl)cc3)n2)ccn1
Inhibition [1]: 94%
Inhibition [2]: 23%
Inhibition [3]: 6%

c1ccc(Oc2ccc(Nc3ccnc4ccc(-c5ccccn5)cc34)cc2)cc1
Inhibition [1]: 80%
Inhibition [2]: 10%
Inhibition [3]: 4%

O=C(Nc1ccc(C(F)(F)F)cc1)NC1CCN(CCCCCNC(=O)C2CC2c2ccc(Cl)c(Cl)c2)CC1 (stereo not given)
Inhibition [1]: 100%
Inhibition [2]: 45%
Inhibition [3]: 41%

CCOc1cc(C)ccc1C1CCN(CCCCNC(=O)c2coc(-c3ccc(Cl)cc3)c2)CC1.Cl
Inhibition [1]: 92%
Inhibition [2]: 30%
Inhibition [3]: 34%

COc1ccc2nccc([C@@H](O)CN3CCC(NCc4cc5ccccc5nc4O)CC3)c2c1.Cl
Inhibition [1]: 97%
Inhibition [2]: 0%
Inhibition [3]: 0%

CCCCN(Cc1cc(Cl)c(OCC)c(OC)c1)c1ccc(C(O)(C(F)(F)F)C(F)(F)F)cc1.O=C(O)C(F)(F)F
Inhibition [1]: 92%
Inhibition [2]: 97%
Inhibition [3]: 5%

COc1cccc2c(NCc3ccccc3)nc(NCCCN3CCCCC3C)nc12 (stereo not given)
Inhibition [1]: 90%
Inhibition [2]: 2%
Inhibition [3]: 20%

CCN(C(=O)c1ccc(NC(=O)c2cccs2)cc1)c1nc2c(C)cccc2s1
Inhibition [1]: 89%
Inhibition [2]: 85%
Inhibition [3]: 24%

Br.N=C1N=C(N)NC2(CCCCC2)N1OCCOc1ccc(Cc2ccccc2)cc1
Inhibition [1]: 86%
Inhibition [2]: 22%
Inhibition [3]: 34%

C=CCOc1ccc2ccccc2c1CNCCCCCCNCc1c(OCC=C)ccc2ccccc12.CS(=O)(=O)O
Inhibition [1]: 100%
Inhibition [2]: 98%
Inhibition [3]: 99%

O=C(Nc1ccc(C(F)(F)F)cc1)c1ccc(S(=O)(=O)NC2CCCN(CC3CCCCC3)C2)cc1.O=C(O)C(F)(F)F (stereo not given)
Inhibition [1]: 99%
Inhibition [2]: 0%
Inhibition [3]: 45%

FC(F)(F)c1ccc2[nH]c(-c3ccc(-c4cccc(CNCCc5ccncc5)c4)s3)nc2c1.O=C(O)C(F)(F)F
Inhibition [1]: 100%
Inhibition [2]: 95%
Inhibition [3]: 20%

Cc1noc(-c2ccccc2)c1NC(=O)NC1CCN(CCCCCNC(=O)/C=C/c2ccc(Cl)c(Cl)c2)CC1
Inhibition [1]: 93%
Inhibition [2]: 0%
Inhibition [3]: 0%

Cc1cc(N[C@@H](Cc2ccccc2)C(=O)NCc2cccc(F)c2)nc(NCc2ccccc2C)n1.O=C(O)C(F)(F)F
Inhibition [1]: 100%
Inhibition [2]: 75%
Inhibition [3]: 6%

CCCCN1CCCC[C@H]1[C@@H](O)c1ccnc2ccc(OCC)cc12
Inhibition [1]: 100%
Inhibition [2]: 88%
Inhibition [3]: 6%

Cl.O=S(=O)(Nc1cc2c(cc1O)CCN(C1CCC1)CC2)c1ccc(Oc2ccc(F)cc2)cc1
Inhibition [1]: 99%
Inhibition [2]: 52%
Inhibition [3]: 20%

O=C(Nc1ccc2[nH]c(-c3ccc4nc(NC(=O)C5CCCCC5)sc4c3)nc2c1)C1CCCCC1
Inhibition [1]: 100%
Inhibition [2]: 68%
Inhibition [3]: 84%

O=C(NC1CCN(Cc2cccc(C(F)(F)F)c2)CC1)c1ccc(-c2cccc(Cl)c2)s1.O=C(O)C(F)(F)F
Inhibition [1]: 89%
Inhibition [2]: 33%
Inhibition [3]: 26%

Cc1ccc(C2(CN3CCC(NC(=O)c4n[nH]cc4Cl)CC3)CCCCC2)cc1
Inhibition [1]: 97%
Inhibition [2]: 96%
Inhibition [3]: 0%

Cc1ccc(CNC(=O)[C@H](CCCN)Nc2cc(C)nc(NCC3CCCCC3)n2)cc1.O=C(O)C(F)(F)F
Inhibition [1]: 90%
Inhibition [2]: 0%
Inhibition [3]: 1%

CN1CCN(CC(=O)Nc2ccc(-c3csc(-c4nc5ccccc5[nH]4)c3)cc2)CC1
Inhibition [1]: 99%
Inhibition [2]: 46%
Inhibition [3]: 6%

CC(C)CNCc1cccc(-c2cccc(CN(CCN(C)C)C(=O)NCCc3ccccc3)c2)c1.O=C(O)C(F)(F)F
Inhibition [1]: 99%
Inhibition [2]: 83%
Inhibition [3]: 84%

O=C(c1ccc([N+](=O)[O-])o1)N1CCC(Cc2ccc(C(F)(F)F)cc2)CC1
Inhibition [1]: 100%
Inhibition [2]: 99%
Inhibition [3]: 38%

CCN(CC)CCCC(C)Nc1ccnc2[nH]c3ccccc3c12 (stereo not given)
Inhibition [1]: 82%
Inhibition [2]: 38%
Inhibition [3]: 0%

O=C(NC1CCCCN(Cc2ccccc2O)C1)c1cc(F)cc(F)c1.O=C(O)C(F)(F)F (stereo not given)
Inhibition [1]: 89%
Inhibition [2]: 52%
Inhibition [3]: 7%

Cc1ccc(NC(=O)c2ccc(-c3cc4cc(Cl)c(Cl)cc4[nH]3)cc2)cc1OCCN1CCCC1.O=C(O)C(F)(F)F
Inhibition [1]: 100%
Inhibition [2]: 90%
Inhibition [3]: 7%

CNCCCNCc1ccc(-c2ccc(F)c(Cl)c2)o1.Cl
Inhibition [1]: 100%
Inhibition [2]: 12%
Inhibition [3]: 22%

CNc1nc(N/N=C/c2cc3c(cc2[N+](=O)[O-])OCO3)nc(Nc2cccc(C(F)(F)F)c2)n1
Inhibition [1]: 100%
Inhibition [2]: 60%
Inhibition [3]: 0%

CC(=O)NCCCCC1NC2(C(=O)N(Cc3ccc(C(C)(C)C)cc3)c3ccccc32)C2C(=O)N(C3CCCCC3)C(=O)C12 (stereo not given)
Inhibition [1]: 91%
Inhibition [2]: 71%
Inhibition [3]: 0%

CS(=O)(=O)Nc1ccc2[nH]cc(C3CCN(CC4CCC(NC(=O)/C=C/c5ccc(Cl)c(Cl)c5)CC4)CC3)c2n1 (stereo not given)
Inhibition [1]: 99%
Inhibition [2]: 10%
Inhibition [3]: 2%

Cc1cccc2nc(-c3ccc(-c4cccc(CN5CCCC(O)C5)c4)s3)[nH]c12.O=C(O)C(F)(F)F (stereo not given)
Inhibition [1]: 95%
Inhibition [2]: 18%
Inhibition [3]: 13%

Cc1ccc(NC(=O)N2CCCN(CCCCCNC(=O)/C=C/c3ccc(Cl)c(Cl)c3)CC2)cc1C
Inhibition [1]: 100%
Inhibition [2]: 4%
Inhibition [3]: 62%

COc1ccc2[nH]ccc(=NN=Cc3ccccc3Cl)c2c1
Inhibition [1]: 100%
Inhibition [2]: 99%
Inhibition [3]: 29%

COc1ccc2c(NN=CC=Cc3ccccc3)ccnc2c1
Inhibition [1]: 100%
Inhibition [2]: 100%
Inhibition [3]: 9%

COc1ccc(CN(C)CCCOc2ccc(NC(=O)C=Cc3ccc(C(C)(C)C)cc3)cc2)cc1OC
Inhibition [1]: 100%
Inhibition [2]: 87%
Inhibition [3]: 14%

COc1ccc(CCc2ccc(-c3c(C)[nH]c(C)c(Cl)c3=O)cc2)cc1OC
Inhibition [1]: 99%
Inhibition [2]: 97%
Inhibition [3]: 0%

N#Cc1c(N2CCN(c3ccc(F)cc3)CC2)nc(N)c2c(N)nc3c(c12)CC(=O)N3C1CC1
Inhibition [1]: 95%
Inhibition [2]: 82%
Inhibition [3]: 2%

CCC(C)CN1C(=O)C(c2ccccc2)(c2ccccc2)N=C1N.O=CO (stereo not given)
Inhibition [1]: 98%
Inhibition [2]: 79%
Inhibition [3]: 11%

COc1ccc(CN2C(=S)N(Cc3ccccc3)C(=O)C2CC(=O)Nc2ccccc2)cc1OC (stereo not given)
Inhibition [1]: 96%
Inhibition [2]: 73%
Inhibition [3]: 6%

O=C(Nc1cccc(-c2ccc(-c3nc4ccccc4[nH]3)cc2)c1)Nc1ccc2c(c1)OCO2
Inhibition [1]: 90%
Inhibition [2]: 8%
Inhibition [3]: 20%

O=[N+]([O-])c1nc(Br)n(Cc2ccc(Cl)cc2)n1
Inhibition [1]: 96%
Inhibition [2]: 95%
Inhibition [3]: 0%

CC1CN(S(=O)(=O)c2ccc(NC(=O)c3cc(-c4ccccc4O)n[nH]3)cc2)CC(C)O1 (stereo not given)
Inhibition [1]: 97%
Inhibition [2]: 93%
Inhibition [3]: 21%

O=C(Nc1cccc(-c2ccc(CN3CCCC3)cc2)c1)c1cccc(F)c1.O=C(O)C(F)(F)F
Inhibition [1]: 99%
Inhibition [2]: 17%
Inhibition [3]: 20%

COc1cccc(C(=O)Nc2ccc(S(=O)(=O)c3cc4c(cc3OC)CCN(C)CC4)cc2)c1
Inhibition [1]: 86%
Inhibition [2]: 3%
Inhibition [3]: 0%

CC(=NNC(=N)N)c1ccc2c(ccc3ccccc32)c1.Cl
Inhibition [1]: 100%
Inhibition [2]: 15%
Inhibition [3]: 47%

NC(=O)C1CCN(Cc2ccc(-c3ccc(-c4nc5cc(C(F)(F)F)ccc5[nH]4)s3)cc2)CC1.O=C(O)C(F)(F)F
Inhibition [1]: 99%
Inhibition [2]: 91%
Inhibition [3]: 22%

CCc1ccc(-n2c(NC(=O)c3ccccc3)nc3ccc(S(=O)(=O)NC(C)C(C)C)cc32)cc1 (stereo not given)
Inhibition [1]: 88%
Inhibition [2]: 0%
Inhibition [3]: 48%

Cc1cccc2nc(-c3ccc(-c4cccc(CN5CCC(CCN6CCCCC6)CC5)c4)s3)[nH]c12.O=C(O)C(F)(F)F
Inhibition [1]: 100%
Inhibition [2]: 100%
Inhibition [3]: 99%

O=C(Nc1cccc(-c2cc(-c3c(Cl)cccc3Cl)no2)c1)c1cnc2ccccc2c1
Inhibition [1]: 87%
Inhibition [2]: 34%
Inhibition [3]: 0%
